This is a sample that favours compounds with a hit; in the whole collection about 3.7% have one here.
BoNT-F LC inh = BoNT/F light chain protease inhibitors, primary screen, biochemical, flow cytometry, MLPCN library; Botulinum neurotoxin type F light chain protease (Clostridium botulinum); Multiplex microsphere protease cleavage assay; inhibition, % at 10 µM; actives 0.22% (n = 360,000); AID 588497, 2011; in the data active = inhibition above about 35%, passing the limit was not always enough; inconclusive = no clear call, values can overlap the other calls
MazEF act = activators of E. coli MazEF toxin-antitoxin RNase, primary screen, biochemical, fluorescence, uHTS | Endoribonuclease toxin MazF (Escherichia coli (strain K12)), P0AE70 | FAM/BHQ RNA-DNA oligo cleavage fluorescence, 5 h | activation, % at 20 µM | actives 0.32% (n = 350,000) | AID 504720, 2011; in the data active = activation above about 50%
Target sequence (P0AE70 whole entry, looked up): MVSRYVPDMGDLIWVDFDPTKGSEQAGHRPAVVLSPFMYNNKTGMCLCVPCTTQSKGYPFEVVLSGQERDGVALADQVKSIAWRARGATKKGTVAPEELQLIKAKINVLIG
Autofluor counter = compound fluorescence in toxin protease inhibitor counterscreen; compound autofluorescence counterscreen, microsphere flow cytometry; hits give high values; fluorescence intensity (concentration not given with the values); actives 3.1% (n = 360,000); AID 624483; in the data active = fluorescence intensity above about 16000; inconclusive = no clear call, values can overlap the other calls
BoNT A protease = BoNT/A light chain protease inhibitors, primary screen, biochemical, flow cytometry, MLPCN library | Botulinum neurotoxin type A light chain protease (Clostridium botulinum A str. ATCC 3502) | multiplex microsphere protease substrate cleavage | actives 0.17% (n = 360,000) | inhibition, % at 10 µM
Anthrax LF prot = Bacillus anthracis LF protease inhibitors, primary screen, biochemical, multiplex microsphere, MLPCN library; Lethal factor (Bacillus anthracis), P15917; multiplex microsphere protease cleavage assay; inhibition, % at 10 µM; actives 0.12% (n = 360,000); AID 588501, 2011
Large screens that a line does not name were inactive. Rule as the data show it, unless noted: active = inhibition above about 30%; inconclusive = no clear call, values can overlap the other calls; inactive = below that.

CCN(C(=O)Cn1cnc2cc([N+](=O)[O-])ccc2c1=O)C1CCS(=O)(=O)C1 (centres undefined)	none
O=C(CC1NCCNC1=O)Nc1ccc2c(c1)OCO2 (centres undefined)	Autofluor counter 22917
O=S(=O)(NCc1ccccc1)c1cccc(S(=O)(=O)N2CCOCC2)c1	Autofluor counter 21829
O=c1c2ccccc2oc2nc(-c3ccco3)n(-c3ccccc3)c(=O)c12	none
Cc1ccc(CN(Cc2cccnc2)C(=O)CN2C(=O)COc3ccccc32)o1	none
c1ccc(-c2ccc(-c3ccccc3)[nH]2)cc1	none
O=C(Nc1ccccc1)NC1CS(=O)(=O)CC1O (centres undefined)	Autofluor counter 22098
CC1=CCC(C(=O)O)(C(=O)N/N=C/c2cccs2)C(c2ccc(Cl)cc2)C1 (centres undefined)	Autofluor counter 19841
O=C(NCc1ccco1)c1nn(-c2ccccc2)c(=O)c2ccccc12	Autofluor counter 21403
Cc1ccc(C)n1-c1ccc(-c2nnco2)cc1	none (no result: MazEF act)
COC(CNC(=O)c1ccc2c(c1)ncn2-c1cccc(C)c1)OC	none
CCOCCCn1c(SCC(=O)NCc2ccco2)nc2c(sc3ccccc32)c1=O	none
Cc1onc(-c2c(F)cccc2Cl)c1C(=O)Nc1sc2c(c1C(N)=O)CCC2	Autofluor counter 16903
CCc1ccc(N2CC(C(=O)Nc3ccc(C)c(S(=O)(=O)N4CCOCC4)c3)CC2=O)cc1 (centres undefined)	Autofluor counter 22656
COC(=O)c1cc(NC(=O)c2ccccc2)c(=O)oc1/C=C/Nc1ccc(Oc2ccccc2)cc1	BoNT-F LC inh 54.0, Autofluor counter 97551, BoNT A protease 42.8
Cc1cc(C)cc(NC(=O)CSc2nnc(Cc3cccn3C)n2-c2ccc(F)cc2)c1	none
CN1/C(=C\C(=S)NC(=O)c2cccc(Br)c2)C(C)(C)c2ccccc21	BoNT A protease 41.5
C/C=C/c1c(F)c(F)c(Oc2ccc(C(=O)O)cc2)c(F)c1F	Autofluor counter 21781
N#Cc1c(N)nc2c(c1-c1ccc(F)cc1)CCC2	none (no result: BoNT-F LC inh, Autofluor counter, BoNT A protease, Anthrax LF prot)
Nn1c(SCc2cccc(C(F)(F)F)c2)nnc1-c1ccco1	BoNT A protease inconclusive
CC(=NCc1ccco1)c1c(O)n(C)c(=O)n(C)c1=O	Autofluor counter 21713
CCN1/C(=C\C=C(C(C)=O)C(C)=O)Sc2ccccc21	none
CCN(CC)S(=O)(=O)c1ccc(Cl)c(C(=O)Nc2cccnc2)c1	none (no result: BoNT-F LC inh, Autofluor counter, BoNT A protease, Anthrax LF prot)
COc1ccc(-c2cc(C(=O)Nc3cc(OC)cc(C(=O)Nc4cccc(C(F)(F)F)c4)c3)[nH]n2)cc1	none
CCCCN1CC(N2CCCCC2)CS1(=O)=O (centres undefined)	none (no result: MazEF act)
O=C(NCC1CCCC(CNC(=O)N2CCc3ccccc32)C1)N1CCc2ccccc21 (centres undefined)	Autofluor counter 21215
O=C(Cn1c(C(F)(F)F)nc2ccccc21)c1ccccc1	none
COC(=O)Cc1ccc(NC(=S)N2CCN(c3cc(Cl)ccc3C)CC2)cc1	none
Cc1ccc(C(=O)NN2CCOCC2)cc1	Autofluor counter 19445, BoNT A protease inconclusive
COc1ccc2c(=O)cc(-c3ccccc3F)oc2c1	BoNT-F LC inh 46
CN(C)CCOC(C1CCCCC1)C1CCCCC1	Autofluor counter 24587
COc1ccc(CCN=C(N)NS(=O)(=O)c2cc(F)ccc2OC)cc1	none
Cc1nn(CCC#N)c(NC(=O)c2ccc(Cl)cc2Cl)c1P(=O)(Nc1ccc([N+](=O)[O-])cc1)N1CCOCC1 (centres undefined)	Autofluor counter 16178
COc1cc(NC(=O)CCc2nnc3ccc(N4CCC5(CC4)OCCO5)nn23)cc(OC)c1	none
O=C1NC(c2ccc(Br)cc2)Nc2sc3c(c21)CCC3 (centres undefined)	Autofluor counter 22598
Cn1nnnc1SCc1c(F)cccc1F	Autofluor counter 21178
COc1ccc(-n2c(O)c(/C=C3\C=Nc4ccccc43)c(=O)[nH]c2=O)cc1	BoNT-F LC inh inconclusive, MazEF act 303.9
Cn1cnc2nc3n(c2c1=O)CCC3	Autofluor counter 16811
COc1ccccc1CNC(=O)c1ccccc1NS(C)(=O)=O	Autofluor counter 20558
Cc1cccc(OCCOC(=O)c2ccc(F)c(S(=O)(=O)N3CCOCC3)c2)c1	none (no result: BoNT-F LC inh, Autofluor counter, BoNT A protease, Anthrax LF prot)
COc1ccc(C(=O)NC2CCN(CC(=O)NCc3cccc(OC)c3)CC2)cc1	none
COC(=O)C1=C(C)NC(=O)CC1c1ccc(C(=O)OC)cc1 (centres undefined)	none
O=C(NNS(=O)(=O)c1ccc(F)cc1)c1cc2ccccc2cc1O	none

Assay outcomes (PubChem)
